VACV Venus inh = vaccinia inhibition (Venus reporter). Vaccinia virus Venus reporter expression, fluorescence. 330,000 tested, 0.46% active. Potency, µM (series often up to 36.5 µM), usual class: inhibitors. AID 720580; calls by dose curve; tested in A549 cells; also: nearly all actives have a fitted effect of over 30% in size
Vaccinia mCherry = inhibitors of vaccinia virus infection (mCherry reporter signal) | Vaccinia virus mCherry reporter infection, fluorescence | Potency, µM (series often up to 36.5 µM), actives largely listed as inhibitors | 310,000 tested, 0.63% active | AID 720579; calls by dose curve; tested in A549 cells; also: nearly all actives have a fitted effect of over 35% in size
HCMV inh = blocks human cytomegalovirus replication; 410,000 tested, 4.5% active; activity change, negative = inhibition, % at 57.5 µM; HFF cells, HCMV-luciferase reporter, 72 h; active compounds read low; in the data active = activity change below about -60%; inconclusive = no clear call, values can overlap the other calls; inactive = above about -39%
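Cell-based, HFFs, 1000 cells/well, 16 h 37C; cpds in DMSO + HCMV-luc, MOI 1 PFU/cell; 72 h 37C; OneGlo luminescence after 5 min RT; norm. to buffer vs Salinomycin 10uM.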
MARV entry inh = Marburg virus entry inhibition | Marburg virus pseudotyped entry inhibition, cell reporter | Potency, µM (series often up to 37.8 µM), most hits filed as inhibitors | 300,000 tested, 1.8% active; calls by dose curve; tested in HEK293 cells
FMDV antiviral = foot and mouth disease virus antiviral activity; Potency, µM (series often up to 57.9 µM), hits mostly inhibitors; AID 1159524; 410,000 tested, 1.2% active; FMDV antiviral cell-based qHTS; calls by dose curve; tested in HEK293T cells; also: read-out not given here; nearly all actives have a fitted effect of over 45% in size
Lassa entry inh = Lassa virus entry inhibition. AID 540256. Lassa virus pseudotype entry inhibition, cell reporter. 300,000 tested, 1.2% active. Potency, µM (titrated, usually from 37.9 µM), hits mostly inhibitors; calls by dose curve; tested in HEK293 cells; also: nearly all actives have a fitted effect of over 50% in size
Large screens that a line does not name were inactive. Sampled rows, rich in hits. Any-hit rate of the full collection: about 6.5%.

COc1ccc([C@H]2C[C@@H](O)[C@H](n3cc(-c4ccc(F)cc4)nn3)CN2Cc2cccs2)cc1	MARV entry inh 8.87µM (no result: VACV Venus inh, Vaccinia mCherry, HCMV inh, FMDV antiviral, Lassa entry inh)
CN(C)c1ccc2nc3ccc(=O)cc-3sc2c1	VACV Venus inh inconclusive, HCMV inh -78 (no result: MARV entry inh, Lassa entry inh)
Cc1cc(CNC(=O)c2cccc([N+](=O)[O-])c2C)c2ccccc2n1	HCMV inh -73.3, MARV entry inh inconclusive, FMDV antiviral 14.1µM, Lassa entry inh inconclusive
Cc1ccc2nc(NC(=O)C3CCN(S(=O)(=O)c4cccs4)CC3)sc2c1	HCMV inh -94, MARV entry inh inconclusive, FMDV antiviral inconclusive, Lassa entry inh 10µM (no result: VACV Venus inh, Vaccinia mCherry)
COc1ccc(C)c2sc(N(Cc3cccnc3)C(=O)CCc3ccccc3)nc12	HCMV inh active (no result: MARV entry inh)
O=C(NCCCn1ccnc1)[C@H](Cc1ccccc1)N1C(=O)c2ccccc2C1=O	none (no result: VACV Venus inh, Vaccinia mCherry, HCMV inh, FMDV antiviral, Lassa entry inh)
OC(CN1CCC(Cc2ccc(F)cc2)CC1)c1ccc(Cl)cc1 (centres undefined)	MARV entry inh 7.1µM, Lassa entry inh inconclusive (no result: VACV Venus inh, Vaccinia mCherry, HCMV inh)
O=[N+]([O-])c1ccc(O)c(/C=N/Nc2nc3ccccc3[nH]2)c1	VACV Venus inh inconclusive, Vaccinia mCherry 8.91µM, HCMV inh -99.2, MARV entry inh 2.82µM, Lassa entry inh 3.55µM
CCc1ccc(-c2nn(CC(=O)NCc3ccccc3)c3c2cnc2ccc(F)cc23)cc1	none (no result: MARV entry inh)
C(=N\Nc1nc2ccccc2[nH]1)/c1ccncc1	Vaccinia mCherry inconclusive, MARV entry inh inconclusive, Lassa entry inh inconclusive
COc1cc(/C=N/NC(=O)c2nnn(-c3nonc3N)c2C)ccc1OCc1ccc(Cl)cc1	VACV Venus inh inconclusive, HCMV inh -61 (no result: MARV entry inh, Lassa entry inh)
O=S(=O)(c1cccc(Cl)c1)N1CCN(c2nc(-c3cccs3)nc3ccccc23)CC1	none (no result: HCMV inh, MARV entry inh, FMDV antiviral, Lassa entry inh)
COc1ccc(CNC(=O)c2cccc(N3CCCS3(=O)=O)c2)cc1OC	HCMV inh -84.6, MARV entry inh inconclusive, FMDV antiviral inconclusive
Nc1ccc(-c2ccc(N)c([N+](=O)[O-])c2)cc1[N+](=O)[O-]	HCMV inh inconclusive (no result: VACV Venus inh, Vaccinia mCherry)
COc1cccc(NC(=O)C(Nc2ccccc2)c2ccccc2F)c1 (centres undefined)	HCMV inh -67.2 (no result: VACV Venus inh, Vaccinia mCherry, MARV entry inh, FMDV antiviral, Lassa entry inh)
Cn1ncc(Cl)c1C(=O)NC(=S)Nc1sc2c(c1C#N)CCCCC2	HCMV inh -60
COc1ccc(NC(NC(=O)c2cccnc2)C(Cl)(Cl)Cl)cc1 (centres undefined)	HCMV inh -85.2, MARV entry inh inconclusive
CCOC(=O)C1=C(c2ccccc2)NC(SCC(=O)Nc2ccccc2C)=C(C#N)C1c1ccco1 (centres undefined)	MARV entry inh 23µM, Lassa entry inh inconclusive (no result: VACV Venus inh, Vaccinia mCherry)
O=C(C1CC(=O)N(c2ccc(Cl)cc2)C1)N1CCOCC1 (centres undefined)	none
Cc1cc2c([nH]c3ccccc32)c2c1OC(C)(C)C=C2	none (no result: MARV entry inh, Lassa entry inh)
CC(=O)C1=C(C)NC(SCC(=O)c2ccc(Cl)cc2Cl)=C(C#N)C1c1ccco1 (centres undefined)	HCMV inh -68, Lassa entry inh inconclusive (no result: FMDV antiviral)
Nc1ccc(C(=O)N/N=C\c2ccc(OC(=O)c3ccccc3Cl)cc2)cc1	none (no result: VACV Venus inh, Vaccinia mCherry, MARV entry inh, Lassa entry inh)
CN1CCc2c(sc(NC(=O)c3ccc([N+](=O)[O-])o3)c2C(N)=O)C1	VACV Venus inh 2.2µM, Vaccinia mCherry inconclusive, HCMV inh -104, MARV entry inh inconclusive, Lassa entry inh inconclusive
Cc1cccc(NC(=O)C2(C)CC3c4ccccc4C2c2ccccc23)c1C (centres undefined)	HCMV inh inconclusive, MARV entry inh inconclusive, Lassa entry inh inconclusive
Cc1ccc(NC(=O)C(c2ccc(Cl)cc2Cl)N2CCCC2)cc1 (centres undefined)	HCMV inh -65
Cc1cc(=O)c(C(=O)N(C)CCc2ccccn2)c2n1-c1ccccc1SC(c1ccsc1)C2 (centres undefined)	none (no result: HCMV inh, MARV entry inh, Lassa entry inh)
COc1cc2c(c(OC)c1OC)C(c1ccc3c(c1)OCO3)CC(=O)O2 (centres undefined)	none (no result: MARV entry inh, Lassa entry inh)
CCOC(=O)C1C(=O)C=C(c2ccc(C)cc2)CC1c1ccc([N+](=O)[O-])cc1 (centres undefined)	HCMV inh -71, MARV entry inh inconclusive
CCCOCCOC(=O)c1[nH]c2c(c1C)C(=O)CC(c1cc(OC)ccc1OC)C2 (centres undefined)	Vaccinia mCherry inconclusive, HCMV inh -80, FMDV antiviral inconclusive (no result: MARV entry inh, Lassa entry inh)
CC[C@@H](C)CCCCC(=O)N[C@@H](CCNCS(=O)(=O)O)C(=O)N[C@H](C(=O)N[C@@H](CCNCS(=O)(=O)O)C(=O)N[C@H]1CCNC(=O)[C@H]([C@@H](C)O)NC(=O)[C@H](CCNCS(=O)(=O)O)NC(=O)[C@H](CCNCS(=O)(=O)O)NC(=O)[C@H](CC(C)C)NC(=O)[C@@H](CC(C)C)NC(=O)[C@H](CCNCS(=O)(=O)O)NC1=O)[C@@H](C)O	none (no result: HCMV inh, MARV entry inh, Lassa entry inh)
CSCCC(NC(=O)CCC(=O)OC1CC[C@H]2[C@@H]3CC[C@H]4CC(=O)CC[C@]4(C)[C@H]3CC[C@]12C)C(=O)O (some centres undefined)	none (no result: VACV Venus inh, Vaccinia mCherry, MARV entry inh, Lassa entry inh)
O=C(COC(=O)CC1CCCC1)Nc1ccc(Cl)cc1	none
O=C(Oc1c(Cl)cc(Cl)c2cccnc12)c1cccs1	VACV Venus inh inconclusive, Vaccinia mCherry inconclusive, HCMV inh inconclusive, MARV entry inh inconclusive, Lassa entry inh inconclusive
CCC(C)NC(=S)Nc1ccc(C(=O)OC)cc1 (centres undefined)	HCMV inh -85
Cc1cc(/C=C2/SC(=S)N(c3ccc([N+](=O)[O-])cc3)C2=O)c(C)n1-c1cccnc1	HCMV inh -83, FMDV antiviral inconclusive (no result: VACV Venus inh, Vaccinia mCherry)
CN1c2cc(Cl)ccc2-c2nc(SCC(=O)Nc3ccc(F)cc3F)ncc2S1(=O)=O	Vaccinia mCherry inconclusive, HCMV inh -63, FMDV antiviral inconclusive (no result: MARV entry inh)
O=C1C(=Cc2cccs2)Oc2ccccc21	HCMV inh -69, Lassa entry inh inconclusive
CCc1nc(SCc2cc(=O)[nH]c3ccccc23)c2c(C)c(C)sc2n1	none (no result: MARV entry inh, Lassa entry inh)
O=C(CCN1CCCCCC1)Nc1cccc(Cl)c1	HCMV inh -60.5
CCc1cccc(C)c1NC(=S)N(CCOC)C(C)c1ccco1 (centres undefined)	HCMV inh -65.8
CCN(C(=O)CN1C(=O)NC2(CCCC2)C1=O)c1nc2c(C)cccc2s1	none (no result: MARV entry inh, Lassa entry inh)
COc1cccc(C(=O)COc2cccc(NC(=O)c3cccc([N+](=O)[O-])c3)c2)c1	VACV Venus inh inconclusive, HCMV inh inconclusive, MARV entry inh inconclusive, FMDV antiviral 28.2µM, Lassa entry inh inconclusive (no result: Vaccinia mCherry)
COc1ccccc1C=NNc1ccc([N+](=O)[O-])cn1	none
CC(/C=N/Nc1nc2ccccc2[nH]1)=C\c1ccccc1	MARV entry inh 7.3µM, Lassa entry inh inconclusive (no result: VACV Venus inh, Vaccinia mCherry)
O=C1Nc2ccccc2C1(O)c1ccccc1 (centres undefined)	none (no result: VACV Venus inh, Vaccinia mCherry, MARV entry inh, Lassa entry inh)
O=C(Nc1ccn2ccnc2n1)c1ccccc1C(F)(F)F	none (no result: VACV Venus inh, Vaccinia mCherry, MARV entry inh, FMDV antiviral, Lassa entry inh)
CCc1cc2cc(C(=O)Nc3ccc(C)cc3)sc2s1	HCMV inh -67.5, Lassa entry inh inconclusive
CC(=O)CC1c2cc(F)ccc2C=C(c2ccsc2)N1c1ccc(-c2cccnc2)cc1 (centres undefined)	FMDV antiviral inconclusive (no result: MARV entry inh, Lassa entry inh)
O=c1nc(N/N=C/C=C/c2ccccc2)cn[nH]1	FMDV antiviral inconclusive, Lassa entry inh 2.2µM
O=C(/C=C/c1ccccc1)c1ccc(O[C@H]2OC(CO)C(O)C(O)C2O)cc1O (some centres undefined)	none (no result: HCMV inh, MARV entry inh, Lassa entry inh)
